High-throughput results (PubChem BioAssay)
FBPA Giardia inh = blocks Giardia fructose-bisphosphate aldolase activity. A8B2U2. purified Giardia FBPA. AID 2451. Potency, µM (series often up to 59.6 µM), without a hit: at the top dose activity, negative = inhibition, most hits filed as inhibitors. 0.71% of 290,000 active; further: potency means the concentration at half of the fitted maximal effect; on the % scale 0 is the no-effect control and ±100 the full control effect; nearly all actives have a fitted effect of over 55% in size
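Giardia FBPA (40 nM reagent) was preincubated 10 min at RT with compound (up to 57.5 uM final), then substrate plus GAPDH/TPI/NAD/arsenate coupling system with diaphorase/resazurin was added; resorufin fluorescence (525/598 nm) was read after 20 min.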
SARS PLpro yeast-1 = SARS-CoV PLP inhibition in yeast; 0.19% of 330,000 active; S. cerevisiae expressing SARS-CoV PLpro, growth rescue; Potency, µM (highest dose often 32.9 µM), for inactives: at the top dose activity, positive = growth rescue, usual class: activators; AID 485353; calls by dose curve; further: potency means the concentration at half of the fitted maximal effect; 0% is about no effect; nearly all actives have a fitted effect of over 55% in size
RE007 growth inh = less growth of the S. pombe RE007 Vpr strain; S. pombe RE007 Vpr strain, BacTiter-Glo ATP luminescence, 24 h; Potency, µM (series often up to 92.2 µM), for inactives: at the highest dose activity change, negative = less growth, actives largely listed as inhibitors; 0.21% of 360,000 active; active means well fitted falling curve with a large enough effect; inconclusive means small, poorly fitted or top-dose-only effect; inactive means no such curve, though single readings can be large or run the other way; further: potency means the concentration at half of the fitted maximal effect; on the % scale 0 is the no-effect control and ±100 the full control effect; nearly all actives have a fitted effect of over 50% in size
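Fission yeast RE007 carrying one integrated HIV-1 vpr copy, seeded at OD 0.01 in PMG+AL medium with 23 nL pinned compound. Grown 24 h at 30 degrees; viability read by BacTiter-Glo luminescence after 5 min.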
Tb PYK inh = inhibitors of Trypanosoma brucei pyruvate kinase | TbPYK enzyme, Kinase-Glo Plus ATP luminescence, 45 min | AID 624173 | 0.12% of 410,000 active | Potency, µM (highest dose often 76.8 µM), inactives show at the top dose activity, negative = inhibition, most hits filed as inhibitors; further: potency means the concentration at half of the fitted maximal effect; on the % scale 0 is the no-effect control and ±100 the full control effect; nearly all actives have a fitted effect of over 50% in size
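Readout: single end-point luminescence (Kinase-Glo Plus, 10 min). Reaction conditions were TbPYK/substrate plus 130 uM ADP, 45 min at RT, pH 7.2 TEA buffer. No-enzyme wells served as controls, and data were normalized before concentration-response fitting.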
LmPK inh = blocks Leishmania mexicana pyruvate kinase activity; Q27686; purified LmPK, Kinase-Glo ATP luminescence, 1 h; Potency, µM (top dose mostly 57.5 µM), for inactives: at the highest dose activity change, negative = inhibition, hits mostly inhibitors; 0.37% of 290,000 active; AID 1721; further: potency means the concentration at half of the fitted maximal effect; on the % scale 0 is the no-effect control and ±100 the full control effect
Target sequence (Q27686 whole entry, looked up): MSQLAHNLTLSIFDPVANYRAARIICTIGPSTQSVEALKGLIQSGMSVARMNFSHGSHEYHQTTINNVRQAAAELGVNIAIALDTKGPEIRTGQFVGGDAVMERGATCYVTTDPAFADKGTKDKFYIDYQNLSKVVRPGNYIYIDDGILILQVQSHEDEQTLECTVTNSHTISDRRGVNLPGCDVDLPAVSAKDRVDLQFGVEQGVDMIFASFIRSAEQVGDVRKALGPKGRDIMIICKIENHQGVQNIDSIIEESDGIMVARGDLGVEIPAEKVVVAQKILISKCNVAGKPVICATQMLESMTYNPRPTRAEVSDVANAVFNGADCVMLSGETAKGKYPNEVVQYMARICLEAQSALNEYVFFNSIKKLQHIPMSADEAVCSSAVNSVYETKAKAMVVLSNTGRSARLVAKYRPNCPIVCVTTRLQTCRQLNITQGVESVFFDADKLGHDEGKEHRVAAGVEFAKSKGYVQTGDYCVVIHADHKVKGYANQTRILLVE
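Pyruvate kinase activity monitored as ATP production (luciferase luminescence). Conditions: 0.1 nM enzyme, 0.5 mM PEP, 0.1 mM ADP, 1 h, RT; normalized against uninhibited and no-enzyme wells.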
SARS PLpro yeast-2 = Validates SARS-CoV PLpro inhibitor hits in yeast | yeast expressing SARS-CoV PLpro, growth phenotype rescue | 19% of 1,000 active | calls only | shares compounds with SARS PLpro yeast-1; call rule not given here
Numbers without * were called inactive; i = inactive; ? = inconclusive; . = no result given; + = active, no number; ! = repeats disagree; [ ] = remark or other dose. Only some compounds are listed: those with a hit (about 1.1% of all), similar ones and a draw of the others. Unless noted, the call rests on the fitted dose curve; in most records, active means well fitted curve in the direction sought with a large enough effect; inconclusive means small, poorly fitted or top-dose-only effect, or another doubt; inactive means no such curve, though single readings can be large; an effect the other way counts as inactive or inconclusive.

SMILES | FBPA Giardia inh | SARS PLpro yeast-1 | RE007 growth inh | Tb PYK inh | LmPK inh | SARS PLpro yeast-2
CSCC[C@H](NC(=O)[C@@H](Cc1ccc(O[S+](=O)([O-])O)cc1)NC(=O)[C@H](N)CC(=O)O)C(=O)NCC(=O)N[C@@H](Cc1c[nH]c2ccccc12)C(=O)N[C@H](CCSC)C(=O)N[C@H](CC(=O)O)C(=O)N[C@@H](Cc1ccccc1)C(N)=O | . | . | . | -6% | . | .
CCc1cccc(-n2nnc(-c3nc(-c4ccccc4Cl)no3)c2N)c1 | . | . | . | -4% | . | .
CC(C)NC(=O)Cn1ccc2cc(S(=O)(=O)N3CCCCCC3)ccc21 | . | . | . | -10% | . | .
CCN1CCN(c2ncc3c(n2)CCN(CC(C)C)C3)CC1 | . | . | . | 3% | . | .
CCOC(=O)c1sc(=S)n(C)c1NC(=O)c1ccccc1Cl | 7% | 22µM* | 7% | -16% | 1% | i
CC1(C)C(=O)C2(CCCCC2)C(=O)OC1c1cccn1-c1ccc([N+](=O)[O-])cc1 (stereo unspecified) | 3% | ? | -2% | -3% | -2% | ?
Cc1cccc(C)c1NC(=O)COC(=O)C1C2CC3OC(=O)C1C3C2 (stereo unspecified) | 4% | 11µM* | -4% | -2% | -4% | i
COC(=O)c1ccc2c(=O)n(NC(=O)C(c3ccccc3)c3ccccc3)c(=S)[nH]c2c1 | 2% | ? | 11% | -4% | 1% | i
Cc1onc(-c2ccccc2)c1C(=O)NC(=S)NNC(=O)c1cccnc1 | ? | 5% | 12% | -8% | 3% | .
Fc1ccc(-n2nnc(-c3cccnc3Cl)n2)cc1 | 8% | -1% | -24% | -1% | -26% | .
Cc1ccc(OCCCCCN2CCOCC2)cc1 | 6% | 1% | ? | 3% | -1% | .
Cc1ccc(NC(=O)Cn2cccc2)c(Br)c1 | 16% | 2.5µM* | -6% | 4% | -3% | i
Cc1ccc(S(=O)(=O)c2nc(-c3cccs3)oc2N2CCC(C)CC2)cc1 | . | . | . | -17% | . | .
Cc1ccccc1NCc1ccc(O)c2ncccc12 | -5% | ? | -20% | -16% | 17% | +
CCCn1nnc(NC(=S)NC(=O)Cc2ccccc2)n1 | ? | 0% | 12% | -8% | 0% | .
CC1CCCC(C)N1NC(=S)Nc1ccc(OC(F)F)cc1 (stereo unspecified) | 0% | ? | -10% | -13% | -1% | +
Cc1csc(NC(=O)C(Cc2ccccc2)n2cccc2)n1 (stereo unspecified) | 0% | -15% | -13% | 1% | 1% | .
Cc1cc(NC(c2ccc(Cl)cc2)c2ccc3cccnc3c2O)no1 (stereo unspecified) | -21% | ? | ? | -7% | 0% | i
O=Cc1ccccc1-n1cccn1 | 0% | 2% | 6% | 2% | 5% | .
CCc1ccc(OC2=NS(=O)(=O)c3ccccc32)cc1 | -9% | 1% | -2% | -4% | 0% | .
CC(C)(C)OC(=O)C[C@H]1C/C=C\C[C@@H](CC(=O)N[C@@H](CO)Cc2ccccc2)C(=O)NC[C@H](c2ccccc2)OC1=O | . | 3.5µM* | -9% | 3% | . | i
CC(=O)c1cc(-c2ccc(F)cc2)n(CC(=O)NC(C)c2ccccc2)c1C (stereo unspecified) | . | . | . | 4%[15.4 µM] | . | .
COc1ccc(Cc2nnc(N/N=C/c3ccc(O)cc3O)[nH]c2=O)cc1OC | -1% | 6.3µM* | -10% | -1% | 1% | i
NC(N)=NC1=NC(=O)/C(=C/c2ccccc2-n2cccn2)S1 | 5% | . | 20% | 3% | -2% | i
CCCN1CCN(CCCNC(=O)CN2C(=O)C(CC)Oc3ccccc32)CC1 (stereo unspecified) | -3% | 9% | 6% | 1% | 1% | .
SMILES | FBPA Giardia inh | SARS PLpro yeast-1 | RE007 growth inh | Tb PYK inh | LmPK inh | SARS PLpro yeast-2
Cc1ccc2c(c1)c(=O)c(Br)c(C)n2Cc1ccccc1 | 0% | ? | -29% | -3% | 1% | i
O=C1C2C=CC=CC2=NC(=S)N1CCN1CCC(=C(c2ccc(F)cc2)c2ccc(F)cc2)CC1 (stereo unspecified) | -5% | . | . | . | . | .
CCOc1cccc(/C=N/N=C/c2cccc(OCC)c2O)c1O | -3% | -1% | -8% | -3% | -8% | .
Cc1ccc(/C=C/C(=O)c2ccccc(=O)c2O)cc1C | ? | ? | ? | -10% | -2% | ?
COc1ccc(Cn2c(O)c(/C=N/NC(=O)c3ccccc3)c(=O)[nH]c2=O)cc1 | ? | 10µM* | 25% | 7% | 8% | i
CCCCc1nc2ccccc2c(NC(=O)CN(CC)CC)c1CCC | -25% | 3% | -4% | 2% | 2% | .
CO[C@]1(NC(=O)Cc2cccs2)C(=O)N2C(C(=O)O)=CC(COC(N)=O)S[C@H]21 (stereo partly specified) | . | . | . | 2% | . | .
O=C(CSc1cccc[n+]1[O-])Nc1cccc(Oc2ccccc2)c1 | -14% | ? | -5% | -2% | 0% | i
